Screens (PubChem)
Pf Dd2 inh: inhibitors of Plasmodium falciparum Dd2 growth | P. falciparum Dd2 growth, SYBR Green, 72 h; active compounds read low | 94,000 compounds, 2.3% hits | activity change, % at 10 µM; in the data active = activity change below about -80%; inconclusive = no clear call, values can overlap the other calls
T cruzi growth-1: inhibitors of T. cruzi proliferation | T. cruzi beta-gal in NIH3T3, GalScreen luminescence, 90 h | inhibition, % at 8.34 µM | 77,000 compounds, 5.9% hits;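 active = mean inhibition above about 93%, with at least 55% of replicates each passing it, limit read from the data, passing the limit was not always enough; inconclusive = only one of those two conditions holds; inactive = neither condition holds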
C diff HTS: blocks growth of Clostridium difficile; AID 1259249; Clostridium difficile clinical isolate growth, OD600, 24 h; active compounds read low; 86,000 compounds, 0.25% hits; growth activity, negative = inhibition, % at 16 µg/mL (by protocol);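 active = mean growth activity at or below -80% and every replicate also at or below -80%; inconclusive = mean at or below -80% but some replicate above -80%; inactive = mean growth activity above -80%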;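 note: 0% = DMSO wells and -100% = levofloxacin 16 µg/mL wells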
T cruzi growth-2: blocks T. cruzi growth in NIH3T3 host cells | shares compounds with T cruzi growth-1 | T. cruzi beta-gal in NIH3T3, GalScreen luminescence, 90 h | inhibition, % at 8.35 µM | 5,600 compounds, 72% hits | AID 651739;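 active = mean replicate inhibition above about 95% and at least 55% of replicates individually reaching it, limit read from the data; inconclusive = only one of the two criteria is met; inactive = neither criterion is met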
T cruzi growth-3: blocks T. cruzi growth in NIH3T3 host cells; 5,600 compounds, 21% hits; inhibition, % at 2.09 µM; AID 651740; T. cruzi beta-gal in NIH3T3, GalScreen luminescence, 90 h; shares compounds with T cruzi growth-1;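 active = mean inhibition above about 95%, with at least 55% of replicates also reaching it, limit read from the data; inconclusive = meets just one of the two conditions; inactive = meets neither condition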;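 note: plate controls were neutral control median for no effect and positive control median for full effect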
3T3 cytotox: cytotoxicity in mouse NIH/3T3 fibroblasts | 5,600 compounds, 14% hits | cytotoxicity (signal decrease), % at 8.35 µM | shares compounds with T cruzi growth-1 | NIH/3T3 viability, CellTiter-Glo ATP luminescence, 90 h;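 active = mean signal decrease across replicates above about 35% based on untreated-well scatter, with enough replicates individually passing, limit read from the data; inconclusive = no rule stated though some were filed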;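 note: 0% = median of neutral control wells and 100% = median of positive control wells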
3T3 cytotox 2: cytotoxicity in mouse NIH/3T3 fibroblasts; shares compounds with T cruzi growth-1; NIH/3T3 viability, CellTiter-Glo ATP luminescence, 90 h; inhibition, % at 24.9 µM; 5,600 compounds, 56% hits;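 active = mean loss of cell viability signal at or above a set limit, and enough replicates individually reaching it; inconclusive = meets only the mean limit or only the replicate share; inactive = meets neither condition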;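 note: 0% = median of neutral control wells and 100% = median of positive control wells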
The depositor's hits bear a star; ? = inconclusive; · = no result given. A selection: hits, their analogues and other compounds. The true share with any hit is near 6.8%.

SMILES	Pf Dd2 inh	T cruzi growth-1	C diff HTS	T cruzi growth-2	T cruzi growth-3	3T3 cytotox	3T3 cytotox 2
COCC#Cc1ccc2c(c1)O[C@H](CN(C)C(=O)Nc1ccc(OC)cc1)[C@H](C)CN([C@@H](C)CO)S2(=O)=O	-2	-35	-2	·	·	·	·
O=C(C[C@H]1C=C[C@H](NS(=O)(=O)c2ccccc2F)[C@@H](CO)O1)NCCCN1CCOCC1	5	-15	0	·	·	·	·
C[C@@H]1CN([C@@H](C)CO)C(=O)c2cc(NC(=O)Nc3ccccc3)ccc2O[C@H]1CN(C)S(=O)(=O)c1ccc(F)cc1	27	18	1	·	·	·	·
COc1ccc(S(=O)(=O)N(C)C[C@H]2OCCCC[C@@H](C)Oc3ccc(NC(=O)C4CCCCC4)cc3C(=O)N([C@@H](C)CO)C[C@H]2C)cc1	-59	57	-11	·	·	·	·
Cc1ccc(S(=O)(=O)N(C)C[C@@H]2Oc3ncc(C#CC4(O)CCCC4)cc3C(=O)N([C@H](C)CO)C[C@H]2C)cc1	-52	10	2	·	·	·	·
Cc1noc(C)c1S(=O)(=O)N(C)C[C@@H]1Oc2ccc(NS(=O)(=O)c3cn(C)cn3)cc2CC(=O)N([C@@H](C)CO)C[C@@H]1C	-1	16	-4	·	·	·	·
C[C@@H]1CCCCO[C@H](CN(C)Cc2ccc(Cl)c(Cl)c2)[C@H](C)CN([C@@H](C)CO)C(=O)c2cc(NC(=O)Nc3ccc(C(F)(F)F)cc3)ccc2O1	?	60	16	·	·	·	·
C[C@H](CO)N1C[C@H](C)[C@H](CN(C)Cc2ccc(Oc3ccccc3)cc2)Oc2ccc(NC(=O)Cc3cn(C)c4ccccc34)cc2C1=O	-56	?	15	104*	59	24	43*
Cc1ccc(S(=O)(=O)N(C)C[C@@H]2OCCCC[C@H](C)Oc3ccc(NC(=O)NC(C)C)cc3C(=O)N([C@@H](C)CO)C[C@@H]2C)cc1	-67	81	-11	·	·	·	·
C[C@H](CO)N1C[C@H](C)[C@H](CN(C)Cc2ccc(Cl)c(Cl)c2)OCCCC[C@H](C)Oc2ccc(NC(=O)C3CCCCC3)cc2C1=O	-44	94	5	·	·	·	·
C[C@H](CO)N1C[C@H](C)[C@H](CN(C)Cc2ccc(C(=O)Nc3ccccc3N)cc2)OCc2cnnn2CCCC1=O	-26	106*	-5	108*	59	18	26
C[C@@H](NC(=O)[C@@H]1N[C@@H]2c3ccc(C4=CCCCC4)c(=O)n3C[C@@H]2[C@H]1CO)c1ccccc1	4	101*	4	109*	-4	2	7
C[C@@H]1CN([C@@H](C)CO)C(=O)c2cccc(NC(=O)Nc3ccccc3)c2O[C@H]1CN(C)S(=O)(=O)c1ccccc1	1	19	-3	·	·	·	·
C[C@H](CO)N1C[C@H](C)[C@H](CN(C)C(=O)c2cc(Cl)cc(Cl)c2)OCc2ccccc2-c2ccccc2C1=O	-63	·	-8	·	·	·	·
COc1cccc(S(=O)(=O)Nc2ccc3c(c2)[C@H]2C[C@H](CC(=O)NC4CCCCC4)O[C@H](CO)[C@H]2O3)c1	-37	124*	-5	?	-11	-3	7
C[C@H](C(=O)N(C)C[C@H]1OCc2ccccc2-c2c(n(C)c3ccccc23)C(=O)N([C@H](C)CO)C[C@H]1C)c1ccccc1	-57	·	2	·	·	·	·
C[C@H](CO)N1C[C@H](C)[C@@H](CN(C)Cc2ccncc2)OCCCC[C@H](C)Oc2ccc(NC(=O)NC3CCCCC3)cc2C1=O	25	65	-7	·	·	·	·
COc1ccc(CN(C)C[C@@H]2OCCCC[C@@H](C)Oc3ccc(NS(=O)(=O)c4ccc(Cl)cc4)cc3C(=O)N([C@@H](C)CO)C[C@@H]2C)cc1	-35	?	5	?	58	30	107*
CCS(=O)(=O)N1CCCCN2[C@H](CO)[C@H](c3ccc(-c4ccc(C#N)cc4)cc3)[C@@H]2C1	-39	55	1	·	·	·	·
CCCN(C)C[C@H]1Oc2ncc(C#CC3CC3)cc2C(=O)N([C@@H](C)CO)C[C@H]1C	-74	42	1	·	·	·	·
O=C(c1cccc(F)c1)N1CCCCN2[C@@H](CO)[C@H](c3ccc(-c4ccccc4)cc3)[C@@H]2C1	-11	103*	25	105*	53	24	91*
CC(=O)N1CCCCN2[C@@H](CO)[C@H](c3ccc(C#Cc4ccccc4F)cc3)[C@@H]2C1	-4	88	-2	·	·	·	·
C[C@H](CO)N1C[C@H](C)[C@@H](CN(C)C(=O)C2CCC2)Oc2ncc(/C=C/c3ccccc3)cc2C1=O	-64	59	-5	·	·	·	·
N#C[C@H]1[C@@H](c2ccc(C#CC3CCCCC3)cc2)[C@H](CO)N1C(=O)Cc1ccccn1	-34	100*	17	101*	104*	-33	81*
COc1ccccc1-c1ccc2c(c1)O[C@H](CN(C)C)[C@@H](C)CN([C@@H](C)CO)S2(=O)=O	-7	106*	-8	98*	36	13	46*
SMILES	Pf Dd2 inh	T cruzi growth-1	C diff HTS	T cruzi growth-2	T cruzi growth-3	3T3 cytotox	3T3 cytotox 2
CC(C)NC(=O)Nc1ccc2c(c1)C(=O)N([C@H](C)CO)C[C@H](C)[C@H](CN(C)C(=O)Nc1ccc(F)cc1)O2	2	24	-8	·	·	·	·
COc1ccc(S(=O)(=O)N(C)C[C@@H]2Oc3cc(C#CC4CC4)ccc3S(=O)(=O)N([C@H](C)CO)C[C@H]2C)cc1	-71	106*	5	103*	67	37*	47*
N#C[C@@H]1[C@H](c2ccc(-c3ccccc3F)cc2)[C@@H](CO)N1C(=O)Cc1ccccc1	-23	84	10	·	·	·	·
COCC(=O)Nc1ccc2c(c1)OC[C@@H](C)N(Cc1ccncc1)C[C@@H](C)[C@H](OC)CN(C)C2=O	5	-18	-1	·	·	·	·
O=S(=O)(c1ccccc1)N1CCCCN2[C@H](CO)[C@H](c3ccc(-c4cncnc4)cc3)[C@@H]2C1	27	35	-5	·	·	·	·
CN(C)C(=O)c1cccc(-c2ccc([C@@H]3[C@H](CO)N4CCCCN(CCC(F)(F)F)C[C@@H]34)cc2)c1	0	-4	1	·	·	·	·
C[C@@H]1CN([C@@H](C)CO)S(=O)(=O)c2ccc(/C=C/c3ccccc3)cc2O[C@H]1CN(C)C(=O)c1ccc2c(c1)OCO2	-87*	118*	5	105*	85	42*	59*
N#C[C@@H]1[C@@H](c2ccc(C#CC3CCCC3)cc2)[C@@H](CO)N1S(=O)(=O)c1ccccc1	-30	99*	1	102*	?	46*	102*
Cc1noc(C)c1NC(=O)N(C)C[C@H]1Oc2c(NS(=O)(=O)c3ccccc3)cccc2C(=O)N([C@H](C)CO)C[C@@H]1C	42	·	1	·	·	·	·
CC(C)C#Cc1ccc2c(c1)O[C@H](CN(C)C(=O)c1cccc(F)c1)[C@@H](C)CN([C@H](C)CO)S2(=O)=O	-60	?	20	106*	71	13	?
Cc1ccc(S(=O)(=O)Nc2ccc3c(c2)C(=O)N([C@H](C)CO)C[C@@H](C)[C@H](CN(C)CC2CCCCC2)OCCCC[C@@H](C)O3)cc1	-63	?	10	102*	85	27	104*
O=S(=O)(c1ccc(F)cc1)N1CC[C@@H]2[C@@H](CO)Nc3ccc(C#Cc4cccc(F)c4)cc3[C@@H]21	-10	·	36	·	·	·	·
